Source: PubChem
VACV mCherry inh: vaccinia inhibition (mCherry reporter). Vaccinia virus mCherry reporter infection, fluorescence. Potency, µM (titrated, usually from 36.5 µM), usual class: inhibitors. 310,000 tested, 0.63% active. AID 720579; calls by dose curve; tested in A549 cells; further: nearly all actives have a fitted effect of over 35% in size
FMDV antiviral: antivirals against foot and mouth disease virus. FMDV antiviral cell-based qHTS. Potency, µM (highest dose often 57.9 µM), hits mostly inhibitors. 410,000 tested, 1.2% active. AID 1159524; calls by dose curve; tested in HEK293T cells; further: read-out not given here; nearly all actives have a fitted effect of over 45% in size
VACV Venus inh: vaccinia inhibition (Venus reporter); 330,000 tested, 0.46% active; Potency, µM (series often up to 36.5 µM), actives largely listed as inhibitors; Vaccinia virus Venus reporter expression, fluorescence; calls by dose curve; tested in A549 cells; further: nearly all actives have a fitted effect of over 30% in size
Marburg entry inh: blocks Marburg virus binding to or entry into cells; AID 540276; Potency, µM (highest dose often 37.8 µM), usual class: inhibitors; 300,000 tested, 1.8% active; Marburg virus pseudotyped entry inhibition, cell reporter; calls by dose curve; tested in HEK293 cells
HCMV antiviral: blocks human cytomegalovirus replication; HFF cells, HCMV-luciferase reporter, 72 h; stronger effect = lower value; activity change, negative = inhibition, % at 57.5 µM; 410,000 tested, 4.5% active; in the data active means activity change below about -60%; inconclusive means no clear call, values can overlap the other calls; inactive means above about -39%
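Two-dose cell screen: HFF monolayers treated with compounds and infected with luciferase-expressing HCMV at 1 PFU/cell, 72 h at 37C, then lysed for luciferase measurement.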
LASV entry inh: inhibitors of Lassa virus binding or cell entry; Lassa virus pseudotype entry inhibition, cell reporter; Potency, µM (top dose mostly 37.9 µM), actives largely listed as inhibitors; 300,000 tested, 1.2% active; calls by dose curve; tested in HEK293 cells; further: nearly all actives have a fitted effect of over 50% in size
Numbers stand for hits; . = inactive; ? = inconclusive; / = not tested or not shown; ! = not active in a repeat; [ ] = remark or other dose. Shown are actives, neighbours in structure and some others; about 6.5% of the full set was active somewhere.

SMILES | VACV mCherry inh | FMDV antiviral | VACV Venus inh | Marburg entry inh | HCMV antiviral | LASV entry inh
Cc1nc2c(C)cccc2c2c1CCN2c1ccccc1F | . | ? | . | ? | ? | .
CCCCn1c(N)c(N(CCOC)C(=O)CSc2n[nH]c(-c3ccc(OC)cc3)n2)c(=O)[nH]c1=O | . | . | . | ? | -76 | .
COc1ccccc1OCCNC(=O)C1CC(=O)N(c2ccc3c(c2)OCCO3)C1 (stereo not drawn) | . | . | . | . | . | .
COc1cc(C(C)=O)ccc1COc1ccc(C(=O)OCC(=O)NC(C)(C)C)cc1OC | . | 20µM | . | ? | . | ?
COc1ccc2c(c1)[C@@H](NC(=O)OCc1ccccc1)[C@H](C)[C@@H](c1ccccc1)N2Cc1ccccn1 | / | / | / | / | . | /
Cc1ccc(C(=O)OCC(=O)NCCN2C(=O)CSC2=O)cc1[N+](=O)[O-] | / | . | / | / | . | /
CC(C)NC[C@H](O)COc1ccc(CC(N)=O)cc1 | . | . | . | 0.11µM! | ? | .
CCOC(=O)[C@]12Cc3cc4c(cc3[C@H]1N(Cc1ccccc1)C(=O)c1ccccc12)OCO4 | 11µM! | . | ? | / | . | /
O=[N+]([O-])c1ccc(-c2cnc(SCc3ccccc3Cl)[nH]2)cc1 | / | ? | ? | . | . | .
CSc1ncc(C(=O)Nc2cccc(Cl)c2C)c(-c2ccccc2)n1 | . | . | . | / | . | .
CCN(CC)C(=O)c1ccc(S(=O)(=O)N2CCC(c3nc4ccccc4s3)CC2)cc1 | . | / | ? | ? | -96 | ?
COc1cc(Cl)c(C)cc1NC(=O)c1cnn(-c2ccc(F)cc2F)c1C1CCN(C(=O)OC(C)(C)C)CC1 | . | . | . | / | . | ?
Cc1noc(C)c1CSCC(=O)Nc1cc(Cl)ccc1N1CCCCC1 | . | . | . | ? | . | ?
OC1(c2ccc(Cl)cc2)CCN(Cc2cn[nH]c2-c2ccc(F)cc2)CC1 | . | . | . | ? | -77.7 | .
CCCCN(C)C(=O)c1[nH]c(C(F)(F)F)nc1-c1ccccc1 | . | . | . | / | . | /
Cc1ccc(Cl)cc1N(CC(=O)N1CCOCC1)S(C)(=O)=O | / | . | / | / | . | /
C(=N\NC1=Nc2cccc3cccc1c23)/c1ccccn1 | ? | . | ? | / | -80 | /
Cc1cc(C)c(-c2n[nH]c3c2C(c2ccccc2F)N(Cc2ccco2)C3=O)c(O)c1 (stereo not drawn) | .[7.34 µM] | . | .[7.34 µM] | ? | -73 | ?
O=C(CSc1nnc(-c2ccc(F)cc2)c2ccccc12)Nc1ccccc1Cl | . | . | . | . | . | ?
O=[N+]([O-])c1cnccc1Nc1cccc(F)c1 | . | . | . | ? | . | .
CN(C)[C@H]1CC[C@@]23CCCN2C(=O)CCC[C@H]3[C@H]1Cc1ccccc1 | / | / | / | / | . | /
CCOc1ccc(-n2ccc(=O)c(C(=O)Nc3ccc(S(=O)(=O)N4CCOCC4)cc3)n2)cc1 | . | . | . | . | . | .
CC(=O)c1ccc(F)c(-c2cc(C)cc3c2OC(CNC(=O)c2csc(C)n2)C3)c1 (stereo not drawn) | . | . | . | / | / | /
COc1ccc(S(=O)(=O)NNC(=O)Nc2ccc(F)cc2)cc1 | / | . | / | / | . | /
CCCCCOc1ccc2oc(=O)c3c(c2c1)CCCN3C(=O)CN1CCCC(C(=O)OCC)C1 (stereo not drawn) | ? | ? | ? | ? | . | 9.2µM
SMILES | VACV mCherry inh | FMDV antiviral | VACV Venus inh | Marburg entry inh | HCMV antiviral | LASV entry inh
COc1cc2c(cc1OC)[C@@H]1N(C)c3ccccc3[C@@]13CCN(S(=O)(=O)C(F)(F)F)C3=C2 | / | / | / | / | . | /
CSc1nc2nccc(-c3ccc(Cl)cc3)n2n1 | / | . | . | . | . | .
CN(C)CC(=O)N[C@@H]1C=C[C@@H](CC(=O)NCCN2CCCCC2)O[C@@H]1CO | . | . | . | / | . | /
CCCCN(CC)S(=O)(=O)c1ccc(C(=O)Nc2nnc(-c3cccs3)o2)cc1 | . | . | ? | 8.9µM | / | ?
O=[N+]([O-])c1ccc2cn(-c3ccccc3)nc2c1 | . | . | . | ? | -68 | .
O=C(Nc1ccc2c(c1)CCCN2C(=O)c1ccccc1)c1ccccc1Br | / | ? | / | / | -70 | /
Nc1ccc(C(=O)Nc2ccc(OC(F)(F)C(F)F)c(NC(=O)c3ccc(N)cc3)c2)cc1 | ? | . | . | . | -68 | .
Cc1ccc2c(c1)sc1nc(-c3cc4ccccc4oc3=O)cn12 | . | 0.32µM | . | / | -79 | .
COc1cc(OC)c(OC)cc1/C=C/c1cc(C(F)(F)F)[nH]c(=O)n1 | . | ? | . | ? | ? | .
Cn1ncc2c(Nc3cccc(Cl)c3)nc(Nc3cccc(Cl)c3)nc21 | ? | . | . | ? | -66.3 | .
